According to the supplement of paper PMC12645437, “Orthogonal IMiD-Degron Pairs Induce Selective Protein Degradation in Cells” (ACS Chemical Biology, 2025):
In all, about 8,300 sequences were measured (“log2 fold change of degron read counts, EGFP-low vs EGFP+ sorted cells (limma voom), compound-induced degradation”: median about -1.1, highest 2% from about 3.2 on). The entries come from a sample that favours the highest values as a whole.

Biological target: T1, CRBN, Q96SW2
T1 chain: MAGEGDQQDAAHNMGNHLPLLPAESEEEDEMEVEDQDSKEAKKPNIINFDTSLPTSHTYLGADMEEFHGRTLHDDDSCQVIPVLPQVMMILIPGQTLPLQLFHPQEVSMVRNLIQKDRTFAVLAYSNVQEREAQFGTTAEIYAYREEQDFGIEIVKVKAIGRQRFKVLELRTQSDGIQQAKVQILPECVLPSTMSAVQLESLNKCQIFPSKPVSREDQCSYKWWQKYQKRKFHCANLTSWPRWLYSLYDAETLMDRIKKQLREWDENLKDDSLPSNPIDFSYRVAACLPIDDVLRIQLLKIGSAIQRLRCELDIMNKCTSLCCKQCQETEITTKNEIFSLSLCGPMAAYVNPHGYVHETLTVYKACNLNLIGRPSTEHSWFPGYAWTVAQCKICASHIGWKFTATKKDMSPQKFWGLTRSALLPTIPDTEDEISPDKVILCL
Assay: log2 fold change of degron read counts, EGFP-low vs EGFP+ sorted cells (limma voom), compound-induced degradation; higher = more compound-induced degradation of the degron-EGFP fusion; degrons are variants of IKZF1/3 zinc finger 2; compound dose not given here
Conditions: Jurkat, 18 h

[1] = compound: compound 19 (5-tert-butyl-thalidomide)
[2] = compound: compound 22 (5-morpholino-thalidomide)
[3] = compound: compound 33 (diphenyl IMiD analogue)
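Further: pooled lentiviral library of zinc finger degron-EGFP fusions in mCherry-positive Jurkat cells, FACS-sorted after compound exposure, with degron abundance counted by next-generation sequencing.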

Sequence: FLCPQCGATFTQKGNLLRHIKL [46F_47L_49P_50Q_52G_53A_54T_55F_67L_, Q9UKT9]
- log2 fold change of degron read counts [1]: -3.01
- log2 fold change of degron read counts [2]: -2.75
- log2 fold change of degron read counts [3]: -0.206
- log2 fold change of degron read counts (compound: thalidomide): -0.949

Sequence: FLCEICGHMFTQKGNLLRHIKL [46F_47L_49E_50I_52G_53H_54M_55F_67L_, Q9UKT9]
- log2 fold change of degron read counts [1]: -2.82
- log2 fold change of degron read counts [2]: -2.78
- log2 fold change of degron read counts [3]: -2.56
- log2 fold change of degron read counts (compound: thalidomide): -2.3

Sequence: FGCPICGRGFTQKGNLLRHIKL [46F_47G_49P_50I_52G_53R_54G_55F_67L_, Q9UKT9]
- log2 fold change of degron read counts [1]: 2.07
- log2 fold change of degron read counts [2]: -0.191
- log2 fold change of degron read counts [3]: 0.245
- log2 fold change of degron read counts (compound: thalidomide): -0.872

Sequence: FTCPQCGATFTQKGNLLRHIKL [46F_47T_49P_50Q_52G_53A_54T_55F_67L_, Q9UKT9]
- log2 fold change of degron read counts [1]: -2
- log2 fold change of degron read counts [2]: -0.214
- log2 fold change of degron read counts [3]: 1.22
- log2 fold change of degron read counts (compound: thalidomide): 0.676

Sequence: FTCNQCGAIFTQKGNLLRHIKL [46F_47T_49N_50Q_52G_53A_54I_55F_67L_, Q9UKT9]
- log2 fold change of degron read counts [1]: -2.47
- log2 fold change of degron read counts [2]: -2.59
- log2 fold change of degron read counts [3]: -1.37
- log2 fold change of degron read counts (compound: thalidomide): -1.93

Sequence: FVCPQCGAEFTQKGNLLRHIKL [46F_47V_49P_50Q_52G_53A_54E_55F_67L_, Q9UKT9]
- log2 fold change of degron read counts [1]: -2.41
- log2 fold change of degron read counts [2]: -1.67
- log2 fold change of degron read counts [3]: -0.946
- log2 fold change of degron read counts (compound: thalidomide): -0.352

Sequence: FECEICGRDFTQKGNLLRHIKL [46F_47E_49E_50I_52G_53R_54D_55F_67L_, Q9UKT9]
- log2 fold change of degron read counts [1]: -3.1
- log2 fold change of degron read counts [2]: -3.32
- log2 fold change of degron read counts [3]: -2.34
- log2 fold change of degron read counts (compound: thalidomide): -2.82

Sequence: LGCEICGFNCTQKGNLLRHIKL [46L_47G_49E_50I_52G_53F_54N_55C_67L_, Q9UKT9]
- log2 fold change of degron read counts [1]: -0.546
- log2 fold change of degron read counts [2]: -1.21
- log2 fold change of degron read counts [3]: -1.47
- log2 fold change of degron read counts (compound: thalidomide): -1.13

Sequence: FVCEICGRKFTQKGNLLRHIKL [46F_47V_49E_50I_52G_53R_54K_55F_67L_, Q9UKT9]
- log2 fold change of degron read counts [1]: -1.83
- log2 fold change of degron read counts [2]: -1.33
- log2 fold change of degron read counts [3]: -1.16
- log2 fold change of degron read counts (compound: thalidomide): 1.3

Sequence: LLCEICGFICTQKGNLLRHIKL [46L_47L_49E_50I_52G_53F_54I_55C_67L_, Q9UKT9]
- log2 fold change of degron read counts [1]: -0.407
- log2 fold change of degron read counts [2]: -0.959
- log2 fold change of degron read counts [3]: 0.146
- log2 fold change of degron read counts (compound: thalidomide): 1.04

Sequence: FHCPICGRQFTQKGNLLRHIKL [46F_47H_49P_50I_52G_53R_54Q_55F_67L_, Q9UKT9]
- log2 fold change of degron read counts [1]: 0.0895
- log2 fold change of degron read counts [2]: 0.838
- log2 fold change of degron read counts [3]: 1.45
- log2 fold change of degron read counts (compound: thalidomide): 0.286

Sequence: LRCPICGFPCTQKGNLLRHIKL [46L_47R_49P_50I_52G_53F_54P_55C_67L_, Q9UKT9]
- log2 fold change of degron read counts [1]: 2.94
- log2 fold change of degron read counts [2]: 3.54
- log2 fold change of degron read counts [3]: 3.02
- log2 fold change of degron read counts (compound: thalidomide): 3.44

Sequence: LVCPICGFECTQKGNLLRHIKL [46L_47V_49P_50I_52G_53F_54E_55C_67L_, Q9UKT9]
- log2 fold change of degron read counts [1]: 0.125
- log2 fold change of degron read counts [2]: 2.29
- log2 fold change of degron read counts [3]: 1.28
- log2 fold change of degron read counts (compound: thalidomide): 2.99

Sequence: LSCPICGFRCTQKGNLLRHIKL [46L_47S_49P_50I_52G_53F_54R_55C_67L_, Q9UKT9]
- log2 fold change of degron read counts [1]: 2.79
- log2 fold change of degron read counts [2]: 2.57
- log2 fold change of degron read counts [3]: 1.22
- log2 fold change of degron read counts (compound: thalidomide): 2.27

Sequence: LICPICGFPCTQKGNLLRHIKL [46L_47I_49P_50I_52G_53F_54P_55C_67L_, Q9UKT9]
- log2 fold change of degron read counts [1]: 0.112
- log2 fold change of degron read counts [2]: 1.65
- log2 fold change of degron read counts [3]: 0.899
- log2 fold change of degron read counts (compound: thalidomide): 1.78

Sequence: LNCPICGFRCTQKGNLLRHIKL [46L_47N_49P_50I_52G_53F_54R_55C_67L_, Q9UKT9]
- log2 fold change of degron read counts [1]: 1.52
- log2 fold change of degron read counts [2]: 0.801
- log2 fold change of degron read counts [3]: 0.131
- log2 fold change of degron read counts (compound: thalidomide): 1.04

Sequence: LCCPICGFPCTQKGNLLRHIKL [46L_47C_49P_50I_52G_53F_54P_55C_67L_, Q9UKT9]
- log2 fold change of degron read counts [1]: 0.812
- log2 fold change of degron read counts [2]: 1.08
- log2 fold change of degron read counts [3]: 1.35
- log2 fold change of degron read counts (compound: thalidomide): 1.76

Sequence: LHCPICGFRCTQKGNLLRHIKL [46L_47H_49P_50I_52G_53F_54R_55C_67L_, Q9UKT9]
- log2 fold change of degron read counts [1]: 2.28
- log2 fold change of degron read counts [2]: 2.4
- log2 fold change of degron read counts [3]: 1.58
- log2 fold change of degron read counts (compound: thalidomide): 1.74

Sequence: LKCPICGFRCTQKGNLLRHIKL [46L_47K_49P_50I_52G_53F_54R_55C_67L_, Q9UKT9]
- log2 fold change of degron read counts [1]: -1.28
- log2 fold change of degron read counts [2]: -2.03
- log2 fold change of degron read counts [3]: -2.25
- log2 fold change of degron read counts (compound: thalidomide): -0.57

Sequence: LFCPICGFRCTQKGNLLRHIKL [46L_47F_49P_50I_52G_53F_54R_55C_67L_, Q9UKT9]
- log2 fold change of degron read counts [1]: 3.24
- log2 fold change of degron read counts [2]: 3.2
- log2 fold change of degron read counts [3]: 1.81
- log2 fold change of degron read counts (compound: thalidomide): 1.69

Sequence: LQCPICGFECTQKGNLLRHIKL [46L_47Q_49P_50I_52G_53F_54E_55C_67L_, Q9UKT9]
- log2 fold change of degron read counts [1]: 1.35
- log2 fold change of degron read counts [2]: 1.29
- log2 fold change of degron read counts [3]: 2.04
- log2 fold change of degron read counts (compound: thalidomide): 3.44

Sequence: LMCPICGFECTQKGNLLRHIKL [46L_47M_49P_50I_52G_53F_54E_55C_67L_, Q9UKT9]
- log2 fold change of degron read counts [1]: -0.925
- log2 fold change of degron read counts [2]: 0.39
- log2 fold change of degron read counts [3]: 2.43
- log2 fold change of degron read counts (compound: thalidomide): 1.39

Sequence: LACPICGFRCTQKGNLLRHIKL [46L_47A_49P_50I_52G_53F_54R_55C_67L_, Q9UKT9]
- log2 fold change of degron read counts [1]: 3.37
- log2 fold change of degron read counts [2]: 2.7
- log2 fold change of degron read counts [3]: 1.18
- log2 fold change of degron read counts (compound: thalidomide): 2.12

Sequence: FCCPVCGAMFTQKGNLLRHIKL [46F_47C_49P_50V_52G_53A_54M_55F_67L_, Q9UKT9]
- log2 fold change of degron read counts [1]: 1.36
- log2 fold change of degron read counts [2]: 0.957
- log2 fold change of degron read counts [3]: 2.19
- log2 fold change of degron read counts (compound: thalidomide): 1.18

Sequence: FGCNVCGACFTQKGNLLRHIKL [46F_47G_49N_50V_52G_53A_54C_55F_67L_, Q9UKT9]
- log2 fold change of degron read counts [1]: 0.221
- log2 fold change of degron read counts [2]: 0.434
- log2 fold change of degron read counts [3]: 1.03
- log2 fold change of degron read counts (compound: thalidomide): -0.871

Sequence: FRCEICGHAFTQKGNLLRHIKL [46F_47R_49E_50I_52G_53H_54A_55F_67L_, Q9UKT9]
- log2 fold change of degron read counts [1]: -3.15
- log2 fold change of degron read counts [2]: -2.82
- log2 fold change of degron read counts [3]: -1.17
- log2 fold change of degron read counts (compound: thalidomide): -1.87

Sequence: FACNVCGAEFTQKGNLLRHIKL [46F_47A_49N_50V_52G_53A_54E_55F_67L_, Q9UKT9]
- log2 fold change of degron read counts [1]: -1.27
- log2 fold change of degron read counts [2]: -1.39
- log2 fold change of degron read counts [3]: -1.75
- log2 fold change of degron read counts (compound: thalidomide): -2.2

Sequence: FMCSVCGHCFTQKGNLLRHIKL [46F_47M_49S_50V_52G_53H_54C_55F_67L_, Q9UKT9]
- log2 fold change of degron read counts [1]: -2.46
- log2 fold change of degron read counts [2]: -3.02
- log2 fold change of degron read counts [3]: -2.83
- log2 fold change of degron read counts (compound: thalidomide): -2.57
